Test results taken from PubChem BioAssay AID504332 (National Center for Advancing Translational Sciences (NCATS), 2011).
Several values for one entry are separate records, joined by “and”; a condition that tells them apart may be missing. Identical values can stand only once. About 31,000 (8.9%) of roughly 350,000 compounds were called active. Another 15% or so got no clear call; they are omitted. This is one part of a sample in which actives are shown more often than they occur. A number with no mark means an inactive call. The call rests on the fitted dose curve; in most records, active means well fitted inhibition curve with a large enough effect; inconclusive means small, poorly fitted or top-dose-only effect; inactive means no such curve, though single readings can be large or run the other way.

molecular target: Histone-lysine N-methyltransferase EHMT2 (Homo sapiens) (UniProt Q96KQ7); assay: qHTS Assay for Inhibitors of Histone Lysine Methyltransferase G9a; details: G9a H3K9 monomethylation, AlphaScreen, 2 h; series mostly up to 59 µM; activity, negative = inhibition: at the top concentration; further: nearly all actives have a fitted effect of over 75% in size
Sequence (Q96KQ7 913-1193 limits assumed): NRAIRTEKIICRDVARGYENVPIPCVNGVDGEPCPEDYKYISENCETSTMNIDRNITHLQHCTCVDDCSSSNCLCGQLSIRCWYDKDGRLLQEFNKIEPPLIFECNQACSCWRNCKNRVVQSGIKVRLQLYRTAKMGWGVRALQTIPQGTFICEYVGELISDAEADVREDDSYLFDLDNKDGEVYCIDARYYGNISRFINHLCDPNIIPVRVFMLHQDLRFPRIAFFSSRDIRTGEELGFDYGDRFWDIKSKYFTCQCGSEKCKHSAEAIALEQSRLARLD
Method in brief: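 Methyltransferase reactions run at room temperature for 2 h (20 nM enzyme, 500 nM biotin-H3K9 peptide, 20 uM SAM) after a 15 min compound preincubation; product detected by AlphaScreen beads and anti-H3K9me1 antibody.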
On the % scale 0 is the no-effect control and ±100 the full control effect; potency means the concentration at half of the fitted maximal effect.

Row | SMILES | activity, negative = inhibition | Potency
1 | O=C1CCCC2=C1C(c1ccccc1)n1c(s/c(=C/c3cccc(F)c3)c1=O)=N2 (stereo unspecified) | – | 10 µM (active)
2 | CSCCC(NC(=O)c1ccccc1)C(=O)N1CCN(Cc2ccc(Cl)cc2)CC1 (stereo unspecified) | 10.6% [at 0.501 µM] | –
3 | CCCCn1c(N)c(N(CCOC)C(=O)c2cccc(S(=O)(=O)N3CCCCC3)c2)c(=O)[nH]c1=O | – | 50.1 µM (active)
4 | COc1ccccc1CNC(=O)CCCN1C(=O)NC2(CCCC2)C1=O | -40.6% [at 102 µM] | –
5 | O=C(NCCC1CCCCN1S(=O)(=O)c1ccc(F)cc1)C(=O)NC1CC1 (stereo unspecified) | 16.1% [at 0.501 µM] | –
6 | CCCC(NCC(=O)Nc1ccccc1C(=O)NC1CC1)c1ccccc1 (stereo unspecified) | -2.12% [at 102 µM] | –
7 | O=C(Cn1nnc(-c2ccc(CN3CCOCC3)cc2)n1)NC1CCCCC1 | 10.1% [at 12.7 µM] | –
8 | COc1cccc(OCC(O)CN2CCN(CCO)CC2)c1 (stereo unspecified) | 19.4% | –
9 | Clc1ccccc1-c1cc(COc2ccc3ccccc3c2)no1 | 22% | –
10 | CCOc1ccc(NC(=O)c2cc3c(=O)n(Cc4cccs4)ccc3nc2C)cc1 | -4.13% | –
11 | Cc1cc(C(=O)OC(C)C(=O)NC2CCCCC2C)c(C)o1 (stereo unspecified) | -2.74% [at 102 µM] | –
12 | O=C(Nc1ccc(F)cc1)c1ccc(S(=O)(=O)NCc2cccnc2)cc1 | 31.2% [at 102 µM] | –
13 | O=C(CCCCO)c1ccc(O)c(Cl)c1 | 1.29% [at 2.33 µM] | –
14 | O=S(=O)(Nc1ccc2nc(-c3cccc(Cl)c3)oc2c1)c1ccccc1 | 8.09% | –
15 | CCOc1ccc(NC(=O)c2ncoc2-c2ccco2)cc1 | 7.16% | –
16 | CCN(CC(=O)Nc1c(F)cccc1F)C(=O)c1ccc(S(=O)(=O)N2CCCCC2)cc1 | 0.134% [at 12.7 µM] | –
17 | Cc1cccc(C(=O)OC(C)C(=O)NC2CCCc3ccccc32)c1O (stereo unspecified) | 18.2% [at 12.7 µM] | –
18 | O=C(O)C1OC(C(=O)O)C2C1C(F)(F)C2(F)F (stereo unspecified) | – | 39.8 µM (active)
19 | O=C(Nc1cc2c3c(c1)C1CCCC1CN3CC1CCCC21)c1ccc([N+](=O)[O-])cc1 (stereo unspecified) | – | 10 µM (active)
20 | O=C(c1ccccc1F)N1CCN(S(=O)(=O)c2ccc(Br)cc2)CC1 | 27% [at 102 µM] | –
21 | O=C(NC1CCCCC1)c1ccc2c(c1)N(Cc1ccc(Cl)cc1)C(=O)c1ccccc1S2=O (stereo unspecified) | 4.83% | –
22 | Cc1n[nH]c(=O)c2c(NC(=O)CSc3cc(Cl)ccc3Cl)oc(C)c12 | 18.3% [at 2.33 µM] | –
23 | Oc1ccc(Cn2cc[nH]c2=S)cc1 | – | 3.16 µM (active) and 2.99 µM (active)
24 | CC(NCC(=O)Nc1cc(Cl)cc(Cl)c1)c1ccccc1 (stereo unspecified) | -0.468% [at 102 µM] | –
25 | COc1ccccc1NC(=O)C(=O)c1cc(C)n(-c2ccccc2F)c1C | -41.8% | –
26 | CC(Sc1sc(=S)sc1SC(C)C(=O)O)C(=O)O (stereo unspecified) | – | 50.1 µM (active)
